Test results: PubChem BioAssay AID1851 (National Center for Advancing Translational Sciences (NCATS), 2009)
Several values for one entry are separate records, joined by “and”; a condition that tells them apart may be missing. Identical values can stand only once. In all, about 16,000 compounds went through this assay and about 5,700 (36%) were called active. About 24% were inconclusive and are not listed. Some of the results follow. Unmarked numbers belong to inactive results. Calls come from the whole dose curve; as a rule, active = well fitted curve in the direction sought with a large enough effect; inconclusive = small, poorly fitted or top-dose-only effect, or effect the other way; inactive = no such curve, though single readings can be large or run the other way.
% is set by controls: 0 for no effect and ±100 for the full control effect.

Each molecule was assayed against Cytochrome P450 1A2 (Homo sapiens) (UniProt P05177) (assay: Cytochrome panel assay with activity outcomes). Conditions: recombinant CYP, pro-luciferin dealkylation, luminescence, p450-cyp1a2; series mostly up to 57.1 µM.
Cytochrome P450 1A2 (Homo sapiens), sequence (P05177 whole entry, looked up): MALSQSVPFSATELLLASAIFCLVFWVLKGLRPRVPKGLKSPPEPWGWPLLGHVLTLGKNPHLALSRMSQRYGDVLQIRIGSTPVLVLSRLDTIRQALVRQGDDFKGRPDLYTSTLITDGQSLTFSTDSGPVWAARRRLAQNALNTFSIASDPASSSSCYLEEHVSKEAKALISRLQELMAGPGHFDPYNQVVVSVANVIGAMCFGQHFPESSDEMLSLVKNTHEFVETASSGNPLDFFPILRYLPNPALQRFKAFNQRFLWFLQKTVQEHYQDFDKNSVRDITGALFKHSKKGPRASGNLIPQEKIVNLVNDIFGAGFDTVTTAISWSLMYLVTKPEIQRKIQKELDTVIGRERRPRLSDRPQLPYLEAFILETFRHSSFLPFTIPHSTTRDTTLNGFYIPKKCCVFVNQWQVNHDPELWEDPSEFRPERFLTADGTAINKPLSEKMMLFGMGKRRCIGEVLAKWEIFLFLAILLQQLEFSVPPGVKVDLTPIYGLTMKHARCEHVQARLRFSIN
`CC(Cc1ccccc1)N/C=C1\CC(=O)NC1=O` (stereo unspecified) was tested, and the AC50 was “inactive”. Molecule `c1cncc(CNc2ncn[nH]2)c1` has an activity, negative = inhibition of -7.88% [at 11.4 µM]. `Cc1ccc(Cl)c(Nc2ccccc2C(=O)O)c1Cl` was tested, and the AC50 was “inactive”. With `ON(CCc1ccccn1)Cc1ccccc1` the AC50 was 2.51 µM (active). `CCCc1nnc(SCC(=O)N2C(C)CCCC2C)n1CCCOC` (stereo unspecified) was tested, and the AC50 was “inactive”. In the case of `CCOC(=O)c1cnc2c(cnn2CC)c1NN=C(C)C`, the AC50 is reported as 501 nM (active) and 126 nM (active). In the case of `Cc1ccccc1C(=O)Nc1cccc(NC(=S)NC(=O)c2cccs2)c1`, the AC50 is reported as 3.16 µM (active). In the case of `CN1CC[C@@]2(CCCN(C(=O)c3cccn3C)C2)C1`, the AC50 is reported as “inactive”. In the case of `Cn1cccc1C(=O)N1CCC[C@@]2(CCN(c3ccncc3)C2)C1`, the AC50 is reported as 12.6 µM (active). With `O=C(Nc1nnc(C2CC2)s1)c1ccc(S(=O)(=O)c2ccccc2)cc1` the AC50 was “inactive”. `COc1ccc(O[C@H]2C=C[C@@H](c3ccccc3)O[C@H]2COC(=O)CC/C(C)=N\O[C@@H](C)c2cn([C@H]3COC[C@H]3O)nn2)cc1` gave an activity, negative = inhibition of -4.14% [at 11.4 µM]. `CN(C)CCN1C(=O)C(O)=C(C(=O)c2cc3ccccc3o2)C1c1ccccn1` (stereo unspecified) was tested, and the AC50 was “inactive”. For `Cc1cc(C)cc(N(CC(=O)NCCSc2ccccn2)S(=O)(=O)c2ccccc2)c1`, the AC50 was “inactive”. With `CCCOc1ccc(/C=C/C(=O)Nc2ccc([N+](=O)[O-])cc2C)cc1` the AC50 was “inactive”. In the case of `CC(=O)N1CCC2(CC1)CN(c1ccccn1)C2`, the AC50 is reported as “inactive”. For `N#Cc1cccc(-c2nc(N3CCNCC3)c3ccccc3n2)c1`, the AC50 was 2.51 µM (active). With `CCOc1ccc2[nH]c(=O)c(CN(CCc3ccccc3)C(=O)N3CCCC3)cc2c1` the AC50 was 14.1 µM (active). For `O=S(=O)(Nc1ccc(Cc2ccncc2)cc1)c1cccs1`, the AC50 was 0.126 µM (active). In the case of `CN1CCN(CCCN2c3ccccc3Sc3ccc(Cl)cc32)CC1`, the AC50 is reported as 1 µM (active) and 2.51 µM (active). With `COc1ccc(Oc2ncc3nc(C)c(=O)n(Cc4cccs4)c3n2)cc1` the AC50 was 10 µM (active). For `Cc1cccc(CCNc2nc3ccccc3n3nnnc23)c1`, the AC50 was 0.891 µM (active). `COc1ccc(NC(=O)N2CCCC3(CCN(C(=O)c4cccc(F)c4)CC3)C2)cc1` was tested, and the AC50 was “inactive”. In the case of `COc1ccc(N=C2S/C(=C\c3ccc(C)s3)C(=O)N2CC(C)C)cc1`, the AC50 is reported as “inactive”. In the case of `CSc1ccc2c(c1)N(CC[C@H]1CCCCN1C)c1ccccc1S2`, the AC50 is reported as 7.94 µM (active). With `O=c1cc(CN2CCN(c3ccc(F)cc3)CC2)c2cc3c(cc2o1)CCCC3` the AC50 was “inactive”. `N[C@@H](Cc1[nH]nc2ccccc12)C(=O)O` was tested, and the activity, negative = inhibition was -19.1% [at 11.4 µM]. With `O=C(c1ccccc1)c1nc2ccccc2n(CCCn2c(=O)c(C(=O)c3ccccc3)nc3ccccc32)c1=O` the AC50 was “inactive”. `COc1ccc(-c2nsc3c(N4CCCCC4)ncnc23)cc1` was tested, and the AC50 was 2.82 µM (active). Molecule `CC1(C)S[C@@H]2[C@H](NC(=O)C(N)c3ccccc3)C(=O)N2[C@H]1C(=O)O` (stereo partly specified) has an activity, negative = inhibition of -0.0503% [at 25.6 µM]. `COc1cc2cc3c4cc(OC)c(OC)cc4cc[n+]3c(C)c2cc1OC` gave an activity, negative = inhibition of -21.4% [at 25.6 µM]. `COC(=O)c1ccccc1NC(=O)c1ccc(F)cc1` was tested, and the AC50 was 0.2 µM (active). With `CC(=O)OC[C@@H]1O[C@H](C/C=N\O[C@@H](C)CN2CCCc3nc(C)c(C)cc32)C=C[C@@H]1OC(C)=O` the activity, negative = inhibition was -4.85% [at 11.4 µM]. With `COC(=O)[C@@H]1C[C@H]1[C@@H](NC(=O)c1cc(C)nn1C)c1ccccc1` the AC50 was 15.8 µM (active). In the case of `O=C(CCCn1c(=S)[nH]c2ccc(Br)cc2c1=O)NCC1CCCO1` (stereo unspecified), the AC50 is reported as 4.47 µM (active). Molecule `CCc1cc2c(nc1CC)CCN(CC/C(C)=N/O[C@@H](C)c1cc(-c3c(C)cc(C)cc3C)no1)C2` has an activity, negative = inhibition of -8.6% [at 11.4 µM]. `O=C(COc1ccc([N+](=O)[O-])cc1)Nc1ccc(C(=O)NCc2cccnc2)cc1` was tested, and the AC50 was “inactive”. `CC(C)C(NC(=O)C12CC3CC(CC(C3)C1)C2)C(=O)NC1=NCCS1` (stereo unspecified) was tested, and the AC50 was “inactive”. With `CO[C@H]1C[C@@H](O[C@@H]2[C@H](C)[C@H](O[C@@H]3O[C@@H](C)C[C@@H](N(C)C)[C@@H]3O)[C@H](C)C[C@]3(CO3)C(=O)[C@H](C)[C@H](O)[C@H](C)[C@H](C)OC(=O)[C@@H]2C)O[C@@H](C)[C@H]1O` the activity, negative = inhibition was 1.17% [at 25.6 µM]. For `CCOC(=O)C1CN(S(=O)(=O)c2cccc(C(F)(F)F)c2)c2cc(CC(=O)OC)ccc2O1` (stereo unspecified), the AC50 was “inactive”. `CC(C)c1ccc(/C(C(=O)O)=C(\O)C(=O)O)cc1` gave an activity, negative = inhibition of -18.6% [at 11.4 µM]. For `CN(C)c1nccc(N(Cc2ccccc2)Cc2ccccc2)c1C#N`, the AC50 was 11.2 µM (active). In the case of `COc1ccc(-c2nc(-c3ccccc3)c(-c3cc([N+](=O)[O-])ccc3C)[nH]2)cc1O`, the AC50 is reported as 14.1 µM (active). For `CCOc1ccc(NC(=O)N2CCC(C(N)=O)(N3CCCCC3)CC2)cc1`, the AC50 was “inactive”. In the case of `CCCCC(=O)NCCc1c(Cc2ccccc2)[nH]c2ccccc12`, the AC50 is reported as 3.16 µM (active). `CCC1(C)Nc2ccccc2C(=O)N1O` (stereo unspecified) was tested, and the AC50 was “inactive”. In the case of `Cc1nc2ccccn2c1/C(O)=C1\C(=O)C(=O)N(CCCn2ccnc2)C1c1ccncc1` (stereo unspecified), the AC50 is reported as “inactive”. For `O=C(O)C1CCN(c2ncnc3ccc(-c4ccccc4C(F)(F)F)cc23)CC1`, the AC50 was “inactive”. `O=C(O)c1c(Br)c(Br)c(Br)c(Br)c1C1c2ccc(O)cc2Oc2cc(O)ccc21` showed an activity, negative = inhibition of -6.83% [at 2.29 µM]. With `CCn1c(SCc2nc3ccccc3[nH]2)nnc1-c1ccc(OC)cc1` the AC50 was 25.1 µM (active). `Cc1ccc(C)c(CN2C(=O)C3CCCN3c3ccc(C#N)cc32)c1` (stereo unspecified) was tested, and the AC50 was 12.6 µM (active). For `CC(C)(C)C1CCC(OCC(O)CN2CCN(c3ccccc3)CC2)CC1` (stereo unspecified), the AC50 was “inactive”. In the case of `O=[N+]([O-])c1ccc2c(c1)Cc1cc(N=Cc3ccc4c(c3)OCO4)ccc1-2`, the AC50 is reported as 0.794 µM (active). With `Clc1ccccc1-c1nc(-n2ccnc2)c2ccccc2n1` the AC50 was 0.158 µM (active). For `Cc1ccccc1/C=N\NC(=O)c1csnn1`, the AC50 was 1 µM (active). `Cc1ccc(C(=O)c2c[nH]c(C(=O)NCCCN3CCOCC3)c2)cc1` was tested, and the AC50 was “inactive”. With `COc1ccc(/C=N/n2c(C)nnc2C)c(OC)c1` the AC50 was 14.1 µM (active). `CO[C@H]1C[C@@H]2C[C@H](O)C[C@@H](CC(=O)O[C@@H](/C=C\CC(C)C)C[C@@H]3CC[C@H](C)[C@@H](C1)O3)O2` gave an activity, negative = inhibition of -2.91% [at 11.4 µM]. For `O=C(c1cnccn1)N1CCC2(CCCN(c3ccccn3)C2)CC1`, the AC50 was “inactive”. For `CC1=C(CC(=O)O)c2cc(F)ccc2/C1=C\c1ccc(S(C)(=O)=O)cc1`, the AC50 was 12.6 µM (active). With `COCCn1c(=O)c(-c2ccc(F)cc2)nc2cnc(N3CCOCC3)nc21` the AC50 was 5.01 µM (active). `CCN(CC)CCn1c(=S)[nH]c2cc3c(cc2c1=O)OCO3` was tested, and the AC50 was 15.8 µM (active). In the case of `CN(C)c1ccc(/C=N\NC(=O)c2cnc3ccccc3c2)cc1`, the AC50 is reported as 1.58 µM (active). `O=C(c1n[nH]c(=O)c2ccccc12)N1CCN(C2c3ccccc3-c3ccccc32)CC1` was tested, and the AC50 was 15.8 µM (active). With `Clc1cccc(Nc2ncnc3ccc(Br)cc23)c1` the AC50 was 0.562 µM (active). For `Cc1cc2nnc(SCCCCN3C(=O)c4ccccc4C3=O)n2c2ccccc12`, the AC50 was 15.8 µM (active). In the case of `Cc1ccc(S(=O)(=O)c2nc(S(=O)(=O)c3ccc(C)cc3)c(NCc3ccco3)s2)cc1`, the AC50 is reported as “inactive”. With `COc1ccc2[nH]c(=O)c(NC(N)=S)nc2c1` the AC50 was 3.55 µM (active). `CC(Sc1nc(-c2ccccc2)cc(C(F)(F)F)n1)C(=O)N1CCCCC1` (stereo unspecified) was tested, and the AC50 was 8.91 µM (active). For `CS(=O)(=O)c1ccccc1-c1nc(-c2cc(C(F)(F)F)cc(C(F)(F)F)c2)no1`, the AC50 was “inactive”. For `CCCCOc1cc(C[C@@H]2CNC(=O)N2)ccc1OC`, the AC50 was 10 µM (active). In the case of `c1cncc(-c2cncnc2-n2ccnc2)c1`, the AC50 is reported as 20 µM (active). In the case of `N#Cc1cccc(-c2nc(NCCN3CCOCC3)c3ccccc3n2)c1`, the AC50 is reported as 1 µM (active). Molecule `[O-][N+](CCO)(CCO)c1ncnc2nc[nH]c12` has an activity, negative = inhibition of -5.88% [at 11.4 µM]. `COc1ccc2[nH]cc(CCNc3nc(-c4cccnc4)nc4ccccc34)c2c1` was tested, and the AC50 was 0.501 µM (active). `CC(Cc1ccccc1)C(=O)NCc1ccccn1` (stereo unspecified) was tested, and the AC50 was 15.8 µM (active). Work on `CC(C)CO/N=C1/C[C@@H](O)[C@@H](O)[C@@H]2[C@@H]3C(=O)N(C[C@@H]4CCCO4)C(=O)[C@H]3CC[C@H]12` yielded an activity, negative = inhibition of -4.99% [at 11.4 µM]. With `O=C(NC1CCCCC1)C(c1ccccc1)N1CCOCC1` (stereo unspecified) the AC50 was “inactive”. For `CN(C)CC(O)COc1ccc(C(C)(C)c2ccc(OCC(O)CN(C)C)cc2)cc1` (stereo unspecified), the AC50 was “inactive”. For `CCOC(=O)[C@H](CCc1ccccc1)N[C@@H](C)C(=O)N1CCC[C@H]1C(=O)O`, the AC50 was “inactive”. `O=C(NCc1cn(-c2ccccc2)nc1-c1ccccc1)c1cc([N+](=O)[O-])cc([N+](=O)[O-])c1` was tested, and the AC50 was “inactive”. For `COc1ccccc1CNc1cc(-c2ccoc2)ncn1`, the AC50 was 15.8 µM (active). In the case of `COc1ccc(C(=O)/C=C(/C)N(C)C)cc1`, the AC50 is reported as 3.55 µM (active). In the case of `Oc1cc(O)c2c(c1)O[C@H](c1ccc(O)c(O)c1)[C@H](O)C2`, the AC50 is reported as “inactive”. `O=C(NCCN1CCN(Cc2ccccc2)CC1)C1c2ccccc2C(=O)N2CCc3ccccc3C12` (stereo unspecified) was tested, and the AC50 was “inactive”. `Cc1nc(C(=O)Nc2cccc(Cl)c2Cl)nn1-c1cc(OC(C)C)c(Cl)cc1Cl` was tested, and the AC50 was “inactive”. With `Nc1ccc(S(=O)(=O)Nc2ncccn2)cc1` the AC50 was “inactive”. In the case of `COc1cc(C2SCCCCCCCCCCSC(c3ccc(O)c(OC)c3)SCCCCCCCCCCS2)ccc1O` (stereo unspecified), the activity, negative = inhibition is reported as -6.91% [at 2.29 µM]. `COc1ccc(C(=S)Nc2ccccc2)cc1` was tested, and the AC50 was 0.631 µM (active). In the case of `c1ccc(-c2ccc(N3CC[C@@]4(CCCNC4)C3)cc2)cc1`, the AC50 is reported as 12.6 µM (active). In the case of `c1ccc(-n2ncc3c2ncn2cnnc32)cc1`, the AC50 is reported as 6.31 µM (active). `CNC(=O)c1c(I)c(C(=O)NCC(=O)Nc2c(I)c(C(=O)O)c(I)c(C(=O)NCCO)c2I)c(I)c(N(C)C(C)=O)c1I` showed an activity, negative = inhibition of -10% [at 25.6 µM]. In the case of `CCC(C)(C)n1nnnc1C(C(C)C)N(Cc1ccco1)Cc1cc2cc3c(cc2[nH]c1=O)OCO3` (stereo unspecified), the AC50 is reported as 14.1 µM (active). For `CN1CCN(c2nc(-c3cccnc3)nc3ccccc23)CC1`, the AC50 was 3.16 µM (active). `c1ccc2c[n+](Cc3ccnc4ccccc34)ccc2c1` showed an activity, negative = inhibition of -21.8% [at 2.29 µM]. With `CCc1cc2c(nc1CC)CCN(CC/C(C)=N/O[C@@H](C)c1cn([C@@H]3COC[C@@H]3O)nn1)C2` the activity, negative = inhibition was -1.13% [at 11.4 µM]. Work on `O=P(O)(CCP(=O)(O)c1ccccc1)c1ccccc1` yielded an activity, negative = inhibition of -14.2% [at 11.4 µM].
